Assay [1] deals with T1, Serine/threonine-protein kinase TBK1 (Homo sapiens) (UniProt Q9UHD2).
T1 sequence (whole entry): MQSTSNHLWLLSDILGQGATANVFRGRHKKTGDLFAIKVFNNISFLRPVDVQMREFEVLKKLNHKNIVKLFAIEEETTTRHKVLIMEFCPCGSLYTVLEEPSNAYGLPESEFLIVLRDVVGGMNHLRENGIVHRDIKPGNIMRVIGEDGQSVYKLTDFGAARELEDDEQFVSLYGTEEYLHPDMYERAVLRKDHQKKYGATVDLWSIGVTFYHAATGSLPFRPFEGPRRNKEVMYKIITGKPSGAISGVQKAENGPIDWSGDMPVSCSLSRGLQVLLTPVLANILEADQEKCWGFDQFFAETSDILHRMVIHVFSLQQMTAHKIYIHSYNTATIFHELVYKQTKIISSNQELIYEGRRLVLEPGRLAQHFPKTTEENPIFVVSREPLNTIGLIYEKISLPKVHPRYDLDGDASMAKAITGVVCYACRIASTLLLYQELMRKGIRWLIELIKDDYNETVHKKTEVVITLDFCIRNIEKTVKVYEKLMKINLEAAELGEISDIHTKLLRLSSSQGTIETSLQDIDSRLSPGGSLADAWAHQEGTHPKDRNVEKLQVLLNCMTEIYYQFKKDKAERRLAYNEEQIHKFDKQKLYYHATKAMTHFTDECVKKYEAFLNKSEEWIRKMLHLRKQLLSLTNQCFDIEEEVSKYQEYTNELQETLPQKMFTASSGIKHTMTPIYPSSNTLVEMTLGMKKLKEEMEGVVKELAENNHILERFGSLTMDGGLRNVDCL
Particulars: at 10 µM.

Assay [2] addresses T2, TGF-beta receptor type-1 (Homo sapiens) (UniProt P36897).
T2 sequence (whole entry): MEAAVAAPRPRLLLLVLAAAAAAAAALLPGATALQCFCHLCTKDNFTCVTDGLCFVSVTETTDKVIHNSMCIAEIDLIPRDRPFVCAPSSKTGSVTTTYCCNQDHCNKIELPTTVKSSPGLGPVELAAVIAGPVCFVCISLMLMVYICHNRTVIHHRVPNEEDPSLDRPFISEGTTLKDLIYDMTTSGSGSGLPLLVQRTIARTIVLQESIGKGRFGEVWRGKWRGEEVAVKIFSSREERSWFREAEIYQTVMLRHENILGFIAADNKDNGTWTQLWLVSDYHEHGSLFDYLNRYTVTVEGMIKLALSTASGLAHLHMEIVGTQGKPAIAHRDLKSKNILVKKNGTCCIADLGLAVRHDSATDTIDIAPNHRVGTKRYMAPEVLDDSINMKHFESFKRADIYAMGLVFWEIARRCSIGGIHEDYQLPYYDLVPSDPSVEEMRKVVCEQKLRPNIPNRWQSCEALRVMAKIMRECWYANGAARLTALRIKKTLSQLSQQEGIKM
Particulars: at 1 µM.

The target of assay [3] is T3, Inhibitor of nuclear factor kappa-B kinase subunit alpha (Homo sapiens) (UniProt O15111).
T3 sequence (whole entry): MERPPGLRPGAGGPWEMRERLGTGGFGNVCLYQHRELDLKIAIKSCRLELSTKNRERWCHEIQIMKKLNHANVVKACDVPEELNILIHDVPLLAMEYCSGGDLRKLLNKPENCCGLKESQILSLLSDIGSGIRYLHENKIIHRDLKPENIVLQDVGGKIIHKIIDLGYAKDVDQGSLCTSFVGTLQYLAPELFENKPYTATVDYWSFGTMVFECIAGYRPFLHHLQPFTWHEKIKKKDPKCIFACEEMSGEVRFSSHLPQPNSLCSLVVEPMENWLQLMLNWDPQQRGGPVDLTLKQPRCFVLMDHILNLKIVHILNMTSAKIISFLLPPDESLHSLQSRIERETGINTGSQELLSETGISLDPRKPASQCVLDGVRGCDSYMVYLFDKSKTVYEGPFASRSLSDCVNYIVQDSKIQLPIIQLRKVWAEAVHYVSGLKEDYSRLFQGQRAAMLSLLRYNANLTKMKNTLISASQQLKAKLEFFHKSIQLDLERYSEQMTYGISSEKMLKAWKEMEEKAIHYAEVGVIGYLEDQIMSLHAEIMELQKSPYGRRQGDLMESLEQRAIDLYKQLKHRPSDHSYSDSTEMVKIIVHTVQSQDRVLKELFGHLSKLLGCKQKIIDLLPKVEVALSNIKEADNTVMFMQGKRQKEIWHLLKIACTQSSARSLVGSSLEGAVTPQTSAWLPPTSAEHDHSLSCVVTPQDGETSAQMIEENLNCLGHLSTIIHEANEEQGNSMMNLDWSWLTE
As to conditions: at 1 µM.

Assay [4] deals with T3, Inhibitor of nuclear factor kappa-B kinase subunit alpha (Homo sapiens). Particulars: at 10 µM.
In assay [5] the target is Insulin receptor (Homo sapiens) (UniProt P06213). As to conditions: at 10 µM.
Sequence of Insulin receptor (Homo sapiens) (P06213 28-758 limits assumed): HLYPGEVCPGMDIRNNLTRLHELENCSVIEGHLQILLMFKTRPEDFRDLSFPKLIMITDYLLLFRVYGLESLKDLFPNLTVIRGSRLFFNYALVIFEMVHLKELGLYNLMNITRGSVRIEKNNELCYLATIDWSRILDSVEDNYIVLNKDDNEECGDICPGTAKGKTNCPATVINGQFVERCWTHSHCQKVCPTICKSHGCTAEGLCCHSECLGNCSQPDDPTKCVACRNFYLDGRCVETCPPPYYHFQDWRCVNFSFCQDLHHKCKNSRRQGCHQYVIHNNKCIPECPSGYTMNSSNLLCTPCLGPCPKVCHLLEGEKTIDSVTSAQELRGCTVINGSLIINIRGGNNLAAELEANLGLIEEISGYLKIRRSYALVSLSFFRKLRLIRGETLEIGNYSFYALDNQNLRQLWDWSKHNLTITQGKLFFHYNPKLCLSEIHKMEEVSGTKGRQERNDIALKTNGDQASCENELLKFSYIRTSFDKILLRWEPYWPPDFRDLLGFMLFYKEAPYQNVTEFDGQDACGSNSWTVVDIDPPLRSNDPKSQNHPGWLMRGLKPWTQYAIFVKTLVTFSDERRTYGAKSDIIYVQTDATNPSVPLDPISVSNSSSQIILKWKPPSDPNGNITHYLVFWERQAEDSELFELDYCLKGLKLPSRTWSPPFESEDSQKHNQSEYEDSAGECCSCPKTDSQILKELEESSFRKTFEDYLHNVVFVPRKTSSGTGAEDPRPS
Sequence of Insulin receptor (Homo sapiens) (P06213 763-1382 limits assumed): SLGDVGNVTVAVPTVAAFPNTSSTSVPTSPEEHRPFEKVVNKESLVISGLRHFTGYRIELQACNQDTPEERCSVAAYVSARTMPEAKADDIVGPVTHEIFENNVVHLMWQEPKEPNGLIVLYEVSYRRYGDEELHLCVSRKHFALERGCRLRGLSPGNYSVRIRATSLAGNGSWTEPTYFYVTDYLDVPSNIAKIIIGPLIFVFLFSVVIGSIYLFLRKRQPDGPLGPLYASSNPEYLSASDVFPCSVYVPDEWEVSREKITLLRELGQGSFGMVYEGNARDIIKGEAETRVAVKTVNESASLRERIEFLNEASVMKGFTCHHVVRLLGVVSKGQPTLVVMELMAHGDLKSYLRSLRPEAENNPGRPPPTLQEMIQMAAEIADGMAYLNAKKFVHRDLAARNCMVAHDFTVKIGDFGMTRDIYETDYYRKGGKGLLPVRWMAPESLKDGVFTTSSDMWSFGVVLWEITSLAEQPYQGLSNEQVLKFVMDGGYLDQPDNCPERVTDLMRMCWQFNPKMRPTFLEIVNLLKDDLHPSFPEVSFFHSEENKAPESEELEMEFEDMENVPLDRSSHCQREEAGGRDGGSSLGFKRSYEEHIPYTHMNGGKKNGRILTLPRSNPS
Assay [6] shares this target. Particulars: at 1 µM.
Assay [7] has the same target. As to conditions: at 10 µM. This is another data set of the same source.
The target in assay [8] is Interleukin-1 receptor-associated kinase 1 (Homo sapiens) (UniProt P51617). As to conditions: at 10 µM.
Sequence of Interleukin-1 receptor-associated kinase 1 (Homo sapiens) (P51617 whole entry, looked up): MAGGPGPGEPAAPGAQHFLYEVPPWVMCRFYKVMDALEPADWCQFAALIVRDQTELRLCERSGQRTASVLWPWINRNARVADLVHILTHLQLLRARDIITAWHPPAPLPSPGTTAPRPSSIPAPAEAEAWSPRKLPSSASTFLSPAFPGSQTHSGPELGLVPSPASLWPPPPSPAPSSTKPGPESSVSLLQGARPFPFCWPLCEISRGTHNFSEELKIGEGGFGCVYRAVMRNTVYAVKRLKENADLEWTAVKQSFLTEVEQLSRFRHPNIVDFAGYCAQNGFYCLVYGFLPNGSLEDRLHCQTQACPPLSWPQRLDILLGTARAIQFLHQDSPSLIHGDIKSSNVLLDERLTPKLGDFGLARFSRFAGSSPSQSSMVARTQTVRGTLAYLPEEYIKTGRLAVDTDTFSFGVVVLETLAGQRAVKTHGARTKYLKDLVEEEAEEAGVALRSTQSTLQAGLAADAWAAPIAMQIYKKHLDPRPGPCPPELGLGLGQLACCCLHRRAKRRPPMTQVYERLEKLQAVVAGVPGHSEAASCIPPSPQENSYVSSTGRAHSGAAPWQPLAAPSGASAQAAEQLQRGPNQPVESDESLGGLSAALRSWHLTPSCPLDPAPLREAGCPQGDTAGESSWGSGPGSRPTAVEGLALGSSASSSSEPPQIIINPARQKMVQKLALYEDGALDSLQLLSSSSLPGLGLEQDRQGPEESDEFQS
In assay [9] the target is T4, Interleukin-1 receptor-associated kinase 4 (Homo sapiens) (UniProt Q9NWZ3).
T4 sequence (whole entry): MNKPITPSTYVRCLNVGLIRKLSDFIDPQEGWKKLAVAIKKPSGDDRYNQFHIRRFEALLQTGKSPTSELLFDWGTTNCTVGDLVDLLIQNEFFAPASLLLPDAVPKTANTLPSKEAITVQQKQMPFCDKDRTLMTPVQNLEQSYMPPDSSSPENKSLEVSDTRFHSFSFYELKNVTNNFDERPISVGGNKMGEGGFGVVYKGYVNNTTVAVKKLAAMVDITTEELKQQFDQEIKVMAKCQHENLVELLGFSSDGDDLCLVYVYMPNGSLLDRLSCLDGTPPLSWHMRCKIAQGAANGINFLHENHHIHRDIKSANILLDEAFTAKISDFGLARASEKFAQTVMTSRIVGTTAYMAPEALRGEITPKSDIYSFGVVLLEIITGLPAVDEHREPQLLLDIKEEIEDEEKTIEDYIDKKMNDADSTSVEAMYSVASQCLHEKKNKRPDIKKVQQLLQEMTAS
Particulars: at 10 µM.

For assay [10], the target named is Insulin receptor-related protein (Homo sapiens) (UniProt P14616). As to conditions: at 1 µM.
Sequence of Insulin receptor-related protein (Homo sapiens) (P14616 27-742 limits assumed): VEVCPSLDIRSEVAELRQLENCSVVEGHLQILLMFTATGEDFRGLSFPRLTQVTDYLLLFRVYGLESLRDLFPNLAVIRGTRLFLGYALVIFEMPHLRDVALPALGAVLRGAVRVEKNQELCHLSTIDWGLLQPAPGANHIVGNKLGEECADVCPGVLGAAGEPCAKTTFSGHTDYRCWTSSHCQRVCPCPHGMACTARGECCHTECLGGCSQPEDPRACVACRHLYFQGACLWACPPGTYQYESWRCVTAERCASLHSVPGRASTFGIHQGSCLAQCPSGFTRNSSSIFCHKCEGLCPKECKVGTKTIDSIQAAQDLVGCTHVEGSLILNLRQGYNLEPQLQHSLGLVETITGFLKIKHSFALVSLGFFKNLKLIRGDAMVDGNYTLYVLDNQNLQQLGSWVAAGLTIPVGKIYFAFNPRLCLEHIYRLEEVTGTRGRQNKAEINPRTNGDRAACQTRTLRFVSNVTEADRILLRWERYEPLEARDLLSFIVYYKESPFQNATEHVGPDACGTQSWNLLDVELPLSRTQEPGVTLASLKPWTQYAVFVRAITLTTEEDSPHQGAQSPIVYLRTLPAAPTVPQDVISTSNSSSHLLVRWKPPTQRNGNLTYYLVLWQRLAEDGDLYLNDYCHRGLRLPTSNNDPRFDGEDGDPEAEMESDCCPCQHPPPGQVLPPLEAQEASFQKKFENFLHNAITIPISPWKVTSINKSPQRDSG
Sequence of Insulin receptor-related protein (Homo sapiens) (P14616 747-1297 limits assumed): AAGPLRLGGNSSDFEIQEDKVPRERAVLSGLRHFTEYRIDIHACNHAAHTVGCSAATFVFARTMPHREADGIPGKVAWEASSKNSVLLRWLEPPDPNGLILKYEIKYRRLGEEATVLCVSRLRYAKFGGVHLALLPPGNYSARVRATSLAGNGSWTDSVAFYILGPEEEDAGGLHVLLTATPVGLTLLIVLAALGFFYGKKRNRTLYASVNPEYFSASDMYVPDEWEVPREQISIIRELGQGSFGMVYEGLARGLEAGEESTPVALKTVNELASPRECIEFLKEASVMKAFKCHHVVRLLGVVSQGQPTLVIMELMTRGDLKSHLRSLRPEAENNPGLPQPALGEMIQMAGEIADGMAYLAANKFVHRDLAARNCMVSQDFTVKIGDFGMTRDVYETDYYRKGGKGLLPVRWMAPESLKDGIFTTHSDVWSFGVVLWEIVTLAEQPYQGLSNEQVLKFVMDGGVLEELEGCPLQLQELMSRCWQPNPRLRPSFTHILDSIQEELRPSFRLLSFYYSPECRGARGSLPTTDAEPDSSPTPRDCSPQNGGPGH
Assay [11] has the same target. Particulars: at 10 µM.
The target in assay [12] is T5, Tyrosine-protein kinase ITK/TSK (Homo sapiens) (UniProt Q08881).
T5 sequence (whole entry): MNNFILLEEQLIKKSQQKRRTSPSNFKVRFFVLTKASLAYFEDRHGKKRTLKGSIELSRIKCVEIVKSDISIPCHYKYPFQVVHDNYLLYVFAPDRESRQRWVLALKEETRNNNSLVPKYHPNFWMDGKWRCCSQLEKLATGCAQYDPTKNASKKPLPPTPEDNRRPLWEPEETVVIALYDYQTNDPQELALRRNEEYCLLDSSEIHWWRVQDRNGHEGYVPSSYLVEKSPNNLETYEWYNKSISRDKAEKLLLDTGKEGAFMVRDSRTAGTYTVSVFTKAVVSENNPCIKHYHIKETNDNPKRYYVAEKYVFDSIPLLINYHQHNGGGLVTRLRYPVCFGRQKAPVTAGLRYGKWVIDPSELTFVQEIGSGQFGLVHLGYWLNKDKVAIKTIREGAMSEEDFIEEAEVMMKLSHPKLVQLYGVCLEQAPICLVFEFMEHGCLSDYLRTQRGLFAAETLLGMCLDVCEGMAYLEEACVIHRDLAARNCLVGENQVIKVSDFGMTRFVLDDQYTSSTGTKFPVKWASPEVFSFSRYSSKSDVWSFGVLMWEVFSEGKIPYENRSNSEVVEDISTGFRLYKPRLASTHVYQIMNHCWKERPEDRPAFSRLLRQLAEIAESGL
As to conditions: at 1 µM.

The target in assay [13] is Insulin-like growth factor 1 receptor (Homo sapiens) (UniProt P08069). As to conditions: at 1 µM.
Sequence of Insulin-like growth factor 1 receptor (Homo sapiens) (P08069 31-736 limits assumed): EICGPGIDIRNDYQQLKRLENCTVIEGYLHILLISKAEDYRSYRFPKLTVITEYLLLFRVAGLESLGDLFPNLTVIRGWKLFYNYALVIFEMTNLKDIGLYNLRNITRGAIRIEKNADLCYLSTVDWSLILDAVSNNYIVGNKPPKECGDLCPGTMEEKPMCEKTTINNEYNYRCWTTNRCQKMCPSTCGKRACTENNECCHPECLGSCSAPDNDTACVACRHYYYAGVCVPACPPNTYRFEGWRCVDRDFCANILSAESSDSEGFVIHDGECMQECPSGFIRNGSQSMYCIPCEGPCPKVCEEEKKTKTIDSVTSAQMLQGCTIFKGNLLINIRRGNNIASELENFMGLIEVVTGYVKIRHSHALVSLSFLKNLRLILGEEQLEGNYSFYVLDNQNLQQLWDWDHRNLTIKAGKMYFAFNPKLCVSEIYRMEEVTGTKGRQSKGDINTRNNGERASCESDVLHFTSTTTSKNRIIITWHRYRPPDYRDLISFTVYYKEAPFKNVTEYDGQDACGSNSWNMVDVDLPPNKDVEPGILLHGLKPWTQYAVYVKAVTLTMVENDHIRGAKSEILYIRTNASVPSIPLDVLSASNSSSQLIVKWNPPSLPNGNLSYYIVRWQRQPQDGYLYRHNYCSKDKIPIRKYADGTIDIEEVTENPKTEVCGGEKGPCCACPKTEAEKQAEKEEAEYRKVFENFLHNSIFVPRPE
Sequence of Insulin-like growth factor 1 receptor (Homo sapiens) (P08069 741-1367 limits assumed): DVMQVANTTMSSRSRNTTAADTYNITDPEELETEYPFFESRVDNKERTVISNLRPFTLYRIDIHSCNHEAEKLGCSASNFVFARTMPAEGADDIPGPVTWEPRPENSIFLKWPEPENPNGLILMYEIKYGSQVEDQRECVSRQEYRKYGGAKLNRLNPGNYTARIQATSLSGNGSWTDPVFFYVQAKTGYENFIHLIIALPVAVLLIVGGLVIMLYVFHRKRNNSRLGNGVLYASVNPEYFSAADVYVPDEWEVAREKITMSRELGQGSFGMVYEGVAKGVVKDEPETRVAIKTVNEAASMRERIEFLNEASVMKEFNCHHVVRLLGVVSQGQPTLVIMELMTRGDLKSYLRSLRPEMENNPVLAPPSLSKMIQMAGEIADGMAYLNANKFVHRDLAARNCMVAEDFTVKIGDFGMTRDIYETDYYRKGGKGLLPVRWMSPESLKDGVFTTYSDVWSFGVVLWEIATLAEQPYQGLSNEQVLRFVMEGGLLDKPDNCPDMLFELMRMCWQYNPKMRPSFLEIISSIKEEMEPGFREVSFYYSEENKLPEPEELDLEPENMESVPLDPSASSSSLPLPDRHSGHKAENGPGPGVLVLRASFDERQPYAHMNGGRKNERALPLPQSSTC
The target is the same in assay [14]. Particulars: at 10 µM.
The target of assay [15] is T6, Inhibitor of nuclear factor kappa-B kinase subunit beta (Homo sapiens) (UniProt O14920).
T6 sequence (whole entry): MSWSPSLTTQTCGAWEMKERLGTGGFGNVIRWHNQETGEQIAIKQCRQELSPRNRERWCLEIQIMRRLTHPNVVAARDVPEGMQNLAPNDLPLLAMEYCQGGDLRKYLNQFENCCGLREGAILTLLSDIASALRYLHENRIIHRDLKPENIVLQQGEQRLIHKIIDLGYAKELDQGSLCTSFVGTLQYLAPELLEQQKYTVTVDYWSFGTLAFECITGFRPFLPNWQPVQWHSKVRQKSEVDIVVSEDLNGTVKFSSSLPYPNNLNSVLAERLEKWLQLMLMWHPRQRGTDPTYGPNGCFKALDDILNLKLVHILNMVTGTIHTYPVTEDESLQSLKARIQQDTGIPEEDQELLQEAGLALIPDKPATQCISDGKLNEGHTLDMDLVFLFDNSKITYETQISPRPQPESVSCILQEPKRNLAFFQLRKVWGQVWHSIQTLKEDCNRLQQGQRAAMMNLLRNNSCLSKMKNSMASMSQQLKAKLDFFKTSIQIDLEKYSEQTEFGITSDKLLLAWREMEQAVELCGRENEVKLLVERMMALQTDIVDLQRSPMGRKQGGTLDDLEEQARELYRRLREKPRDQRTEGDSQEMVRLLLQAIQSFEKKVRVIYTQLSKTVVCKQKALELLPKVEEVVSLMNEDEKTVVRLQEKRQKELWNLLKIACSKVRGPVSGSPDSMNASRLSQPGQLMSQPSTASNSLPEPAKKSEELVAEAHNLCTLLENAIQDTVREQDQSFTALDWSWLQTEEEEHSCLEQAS
Particulars: at 1 µM.

The target in assay [16] is Insulin receptor (Homo sapiens) (UniProt P06213). As to conditions: at 1 µM. The source holds these as a separate data set.
In assay [17] the target is Interleukin-1 receptor-associated kinase 1 (Homo sapiens) (UniProt P51617). As to conditions: at 1 µM.
For assay [18], the target named is T4, Interleukin-1 receptor-associated kinase 4 (Homo sapiens). As to conditions: at 1 µM.
Assay [19] has as its target T6, Inhibitor of nuclear factor kappa-B kinase subunit beta (Homo sapiens). As to conditions: at 10 µM.

SMILES strings stand for the structures.

Take `N#C/C(=C\c1ccc(O)c(O)c1)C(=O)NCc1ccccc1`: the residual activity (usually the signal under treatment as a percentage of the control signal) in [1] amounted to 65%; in assay [2], 81%; in assay [3], 104%; in [4], 89%; in assay [5], 89%; in assay [6], 100%. The residual activity came to 85% in assay [7]; 81% in [8]; 100% in [9]; 88% in assay [10]; 85% in assay [11]; 104% in [12].
For the compound `CCN(CC)CCNC(=O)c1c(C)[nH]c(/C=C2\C(=O)Nc3ccc(Cl)cc32)c1C`, the residual activity is 1% in [1]; 30% in assay [13]; 3% in assay [14]; 65% in assay [4]; 98% in assay [15]; 32% in [16]. The residual activity in [5] came out at 6%; in assay [6], 8%; in assay [7] it was 0%; in assay [17], 9%; in assay [8], 0%; in [18], 22%. Besides, the residual activity in assay [9] is 7%; in assay [10], 13%; in assay [11], 0%; in assay [12], 21%.
Turning to `N#Cc1c(NC(=O)c2cccc3ccccc23)sc2c1CCCC2`, the residual activity in assay [1] came to 73%; in assay [14], 124%; in assay [19], 100%; in assay [16], 137%; in assay [7], 92%; in assay [17] it was 94%. The residual activity in [8] stood at 95%; in [18], 96%; in assay [9], 72%; in [11] it was 72%.
Take `Cc1cc(C)c(/C=C2\C(=O)Nc3ccccc32)[nH]1`: the residual activity came to 52% in assay [1]; 73% in [4]; 76% in [17]; 75% in [8]; 39% in [18]; 13% in assay [9]. The residual activity in [10] was found to be 65%; in assay [11], 3%.
In the case of `NC(=O)c1cccc(-c2cc(Nc3ccc(OC(F)(F)F)cc3)ncn2)c1`, the residual activity in assay [1] worked out at 79%; in assay [3], 128%; in [4] it was 149%; in [17], 95%; in assay [8], 93%; in [10] it was 139%. In addition, the residual activity in assay [11] was 98%.
For `O=C(Nc1nc2ccccc2n1CCN1CCOCC1)c1cccc([N+](=O)[O-])c1`, the residual activity in assay [1] is 60%; in assay [2] it was 76%; in assay [17] it was 11%; in assay [8], 16%; in [18], 13%; in assay [9], 15%. In addition, the residual activity in assay [12] worked out at 74%.
For the compound `CN([C@@H](Cc1ccc(OS(=O)(=O)c2cccc3cnccc23)cc1)C(=O)N1CCN(c2ccccc2)CC1)S(=O)(=O)c1cccc2cnccc12`, the residual activity came to 134% in assay [16] and 84% in [5].
As for `O=C1NC(=O)C(c2c[nH]c3ccccc23)=C1c1c[nH]c2ccccc12`, the residual activity in assay [1] came to 14%; in assay [14], 76%; in [5] it was 62%; in assay [6] it was 100%; in [18], 81%; in [9], 27%. Further, the results for the residual activity in assay [10], in assay [11] and in assay [12] were 120%, 37% and 100%, respectively.
With `Nc1nccc(-c2c(-c3ccc(F)cc3)ncn2C2CCNCC2)n1`, the residual activity in [1] came to 69%; in assay [3] it was 120%; in [15], 116%; in assay [10], 140%.
In the case of `COc1cc2nccc(Oc3ccc(NC(=O)Nc4cc(C)on4)c(Cl)c3)c2cc1OC`, the residual activity in assay [1] was found to be 68%; in [15], 104%; in [19], 102%; in [17], 82%; in [10], 102%; in assay [11], 29%.
Regarding `NC(=O)c1ccc(-c2nc(-c3ccc4c(c3)OCCO4)c(-c3ccccn3)[nH]2)cc1`, the residual activity in assay [1] came out at 72%; in assay [9], 97%; in assay [10] it was 124%.

The values are drawn from ChEMBL document CHEMBL2218924, “A broad activity screen in support of a chemogenomic map for kinase signalling research and drug discovery” (Biochem J, 2013).
